Read-outs that look alike come from different tables or passages of the source.
Tests used:
Parameters in all cases: species or system human, MV4-11 + K-562 + COLO205 + SK-N-BE2 + OVCAR-8
AKT1 = conditions: read-out: apparent Kd, compound concentrations: 100 nM and 1000 nM (sheet 'Samples'), n = 1
AKT2 = conditions: read-out: apparent Kd, compound concentrations: 100 nM and 1000 nM (sheet 'Samples'), n = 1
RIOK2 = conditions: read-out: apparent Kd, compound concentrations: 100 nM and 1000 nM (sheet 'Samples'), n = 1
BMPR1B = conditions: read-out: apparent Kd, compound concentrations: 100 nM and 1000 nM (sheet 'Samples'), n = 1
EPHB1 = conditions: read-out: apparent Kd, compound concentrations: 100 nM and 1000 nM (sheet 'Samples'), n = 1
FLT4 = conditions: read-out: apparent Kd, compound concentrations: 100 nM and 1000 nM (sheet 'Samples'), n = 1
TGFBR1 = conditions: read-out: apparent Kd, compound concentrations: 100 nM and 1000 nM (sheet 'Samples'), n = 1
AURKB = conditions: read-out: apparent Kd, compound concentrations: 100 nM and 1000 nM (sheet 'Samples'), n = 1
BTK = conditions: read-out: apparent Kd, compound concentrations: 100 nM and 1000 nM (sheet 'Samples'), n = 1
PLK4 = conditions: read-out: apparent Kd; compound concentrations: 100 nM and 1000 nM (sheet 'Samples'), CATDS: 1.60355035004788E-2; n = 1
PRKD2 = conditions: read-out: apparent Kd, compound concentrations: 100 nM and 1000 nM (sheet 'Samples'), n = 1
PRKD3 = conditions: read-out: apparent Kd, compound concentrations: 100 nM and 1000 nM (sheet 'Samples'), n = 1
DDR2 = conditions: read-out: apparent Kd, compound concentrations: 100 nM and 1000 nM (sheet 'Samples'), n = 1
JAK2 = conditions: read-out: apparent Kd; compound concentrations: 100 nM and 1000 nM (sheet 'Samples'), CATDS: 6.3201453255696996E-2; n = 1
ACAD8 = conditions: read-out: apparent Kd; compound concentrations: 100 nM and 1000 nM (sheet 'Samples'), CATDS: 1.7028042656885199E-2; n = 1

## CS(=O)(=O)CCNCc1ccc(-c2ccc3ncnc(Nc4ccc(OCc5cccc(F)c5)c(C(F)(F)F)c4)c3c2)o1 [GW576484X]
AKT1; CATDS: 4.8644382119909499E-2
  potency estimated from few doses: 2100 nM
AKT2; CATDS: 4.5987801057845099E-2
  potency estimated from few doses: 2420 nM
RIOK2; CATDS: 5.8358702635658101E-2
  potency estimated from few doses: 1410 nM

## Cl.Oc1cccc(Nc2ccnc3cc(-c4ccncc4)ccc23)c1 [GW494601A]
BMPR1B; CATDS: 3.10657492682959E-2
  potency estimated from few doses: 211 nM
EPHB1; CATDS: 2.51104508673669E-2
  potency estimated from few doses: 479 nM
FLT4; CATDS: 2.2541605457452998E-2
  potency estimated from few doses: 773 nM
TGFBR1; CATDS: 2.26052406331183E-2
  potency estimated from few doses: 762 nM

## O=C1N=C(NCc2cccs2)SC1Cc1ccc2ncccc2c1 (centres unmarked) [RO4629078-000]
AURKB; CATDS: 8.1625100314479202E-3
  potency estimated from few doses: 1200 nM
BTK; CATDS: 1.32457116906247E-2
  potency estimated from few doses: 360 nM
EPHB1; CATDS: 1.5393002457868701E-2
  potency estimated from few doses: 272 nM
FLT4; CATDS: 1.2746443799933199E-2
  potency estimated from few doses: 389 nM
PLK4
  potency estimated from few doses: 254 nM
PRKD2; CATDS: 7.0804860166384202E-3
  potency estimated from few doses: 2110 nM
PRKD3; CATDS: 7.3913708056946199E-3
  potency estimated from few doses: 1750 nM

## NC(=O)c1cccc(Nc2nccc(Nc3cccc4[nH]ncc34)n2)c1 [GW782612X]
DDR2; CATDS: 3.15347900030735E-2
  potency estimated from few doses: 2580 nM
TGFBR1; CATDS: 5.60805138513292E-2
  potency estimated from few doses: 406 nM

## Cc1ccc(O)cc1Nc1ccnc2cc(-c3ccc(CN4CCCCC4)o3)ccc12 [GW557777X]
BMPR1B; CATDS: 2.1920480328631101E-2
  potency estimated from few doses: 73.2 nM
BTK; CATDS: 1.36078174892899E-2
  potency estimated from few doses: 960 nM
DDR2; CATDS: 1.39203861332134E-2
  potency estimated from few doses: 800 nM
EPHB1; CATDS: 9.2243435191231293E-2
  potency estimated from few doses: 1.47 nM
FLT4; CATDS: 1.3507307153085599E-2
  potency estimated from few doses: 1020 nM
PRKD2; CATDS: 2.1213632342937001E-2
  potency estimated from few doses: 83.5 nM
PRKD3; CATDS: 1.7058744664209799E-2
  potency estimated from few doses: 226 nM
TGFBR1; CATDS: 1.55635860325104E-2
  potency estimated from few doses: 377 nM

## CNC1=NC(=O)/C(=C/c2ccc3ncccc3c2)S1 [RO4595949-000]
JAK2
  potency estimated from few doses: 790 nM
PRKD2; CATDS: 5.1323444817528999E-2
  potency estimated from few doses: 1770 nM

## Cl.Cl.Cl.c1ccc(Oc2ccc(Nc3ccnc4cc(-c5ccc(CN6CCNCC6)o5)ccc34)cc2)nc1.c1ccc(Oc2ccc(Nc3ccnc4cc(-c5ccc(CN6CCNCC6)o5)ccc34)cc2)nc1 [GW567142A]
ACAD8
  potency estimated from few doses: 2040 nM
AKT1; CATDS: 1.79490160981602E-2
  potency estimated from few doses: 1660 nM
AKT2; CATDS: 1.7589072796327002E-2
  potency estimated from few doses: 1790 nM
AURKB; CATDS: 2.12373497583834E-2
  potency estimated from few doses: 952 nM
BTK; CATDS: 2.14657129362281E-2
  potency estimated from few doses: 922 nM
RIOK2; CATDS: 1.8917557706548099E-2
  potency estimated from few doses: 1380 nM

— article PMC11062922 (Nature Chemical Biology, 2023)
